Among the data in PubChem BioAssay (NCATS) are Potency values, retold here.

Results filed as inconclusive are left out. A call without a number means that no potency is given here. Activity calls are given as the source filed them. Calls follow the shape of the dose curve; as a rule, active = well fitted cell-killing curve with a large enough effect; inconclusive = small, poorly fitted or top-dose-only effect; inactive = flat fitted curve, though single readings scatter. Bridge positions count the residues as written; N and C are the ends. Square brackets hold non-standard residues; d marks the D form. Peptide text beside a SMILES is read from it. * marks the point of attachment. ξ: configuration not given here. Octanoyl(6-Me) = CCC(C)CCCCC(=O)*; ξThr(3R) = C[C@@H](O)C(N)C(=O)O; dDab = NCC[C@@H](N)C(=O)O; Dab = NCC[C@H](N)C(=O)O
Potency is read from the fitted curve at half-maximal effect.

This experiment can be described thus: Quantitative highthroughput screen to assess conditional lethalithy of P12 Ichikawa cells grown in RPMI1640 with dialyzed fetal bovine serum (RPMI+ds) (AID 1963880). Also: nearly all actives have a fitted effect of over 35% in size. The following applies: ATP luminescence, 48 h; Potency: P12-Ichikawa viability; series mostly up to 45.8 µM. An excerpt: Assay Provider: Jason Cantor Ph.D.
Department of Biochemistry
University of Wisconsin-Madison, Madison, WI, USA
Chemical screening studies have identified drug sensitivities across hundreds of cancer cell lines but most putative therapeutics fail to translate. Discovery and development of drug candidates in models that more accurately reflect nutrient levels in human blood is a major challenge. Here we performed high-throughput screens in conventional versus Human Plasma-Like Medium (HPLM) to identify compounds that were "missed" when screening using the artificial culture condition. Sets of conditional anticancer compounds spanned phases of clinical development and included non-oncology drugs were assessed. […] We also traced conditional phenotypes for several chemotherapeutics to availability of HPLM-specific metabolites and confirmed others for compounds whose reported targets are encoded by nonessential genes. Our findings establish generalizable strategies for exploiting conditional lethality in HPLM to reveal therapeutic candidates and mechanisms of action in cancer cells.
Described herein are the results of each viability screens against three cell lines: NOMO1 (an acute myeloid leukemia cell line); P12-Ichikawa (a T-cell acute lymphoblastic leukemia); and SEM (a B-cell ALL). Each assay was screened using 3 different cell culture media: homemade human plasma-Like medium with 10% dialyzed fetal bovine serum (HPLM+ds); RPMI1640 with 10% untreated FBS and 5mM glucose (RPMI+s); and RPMI1640 with 10% dialyzed fetal bovine serum and 5 mM glucose (RPMI+ds).
PROTOCOL TABLE (as described by Inglese J, Shamu CE and Guy RK. 2007)
SEQUENCE No. (e.g., 1, 2, 3, etc.); […] (e.g., Cells, Incubation, Reagent, etc.); VALUE and DESCRIPTION.
1; Cells; 5 uL; white, solid bottom 1536-well Greiner assay plate.
2; Compounds; 23 nL; Kalypsis pin tool (Wako USA) equipped with a 1536-well pin head to transfer to the assay plates.
3; Incubation; 48 hours; 37C incubation.
4; Reagent; 3 uL; CellTiter Glo (Promega).
5; Incubation; 5 min, room temperature
6; Detection; Luminescence, Viewlux PerkinElmer.
NOTES (numbers refer to Sequence numbers above)
1. Briefly, 5 ul of cell reagent was dispensed using a Multidrop Combi Dispenser. The NOMO1 and SEM cells were plated at 500 cells/well and the P12-Ichikawa line at 1000 cells/well.
2. After seeding the cells, 23 nL of MIPE 4.1 library compounds (in DMSO) were added to each plate using a Kalypsys 1536 Pintool dispenser. Bortezomib at final concentration of […] and DMSO were added to each plate as positive and negative controls respectively. For each screen, MIPE 4.1 compounds were added over an eleven-point concentration range […] in 3-fold dilutions.
3. Each plate was covered with a stainless steel gasketed lid to prevent evaporation and incubated for 48 hour at 37C, 95% relative humidity, and 5% CO2.
4-5. Three microliter CellTilter-GloTM luminescent substrate mix (Promega) reagent was added to the assay plate and incubated at room temperature for 5 min.
6. The luminescence signal was measured using a ViewLux (PerkinElmer) multiplate reader with a 2 second exposure time per plate. Data for each compound were normalized as percent viability such that measurements for DMSO and the empty well controls in each plate were defined as 100% and 0%, respectively.
Take `NC(=O)c1ccc(N(C(N)=O)c2c(F)cccc2F)nc1-c1ccc(F)cc1F`: the Potency entry is “inactive”.
The result for `CCC(C)CCCCC(=O)N[C@@H](CCN)C(=O)NC(C(=O)N[C@H](CCN)C(=O)N[C@@H]1CCNC(=O)C([C@@H](C)O)NC(=O)[C@@H](CCN)NC(=O)[C@@H](CCN)NC(=O)[C@@H](CC(C)C)NC(=O)[C@H](Cc2ccccc2)NC(=O)[C@H](CCN)NC1=O)[C@@H](C)O` (stereo partly drawn) ({Octanoyl(6-Me)}-[Dab][ξThr(3R)][dDab][dDab][Dab]F[dL][dDab][dDab][ξThr(3R)]; lactam 4-C) reads “inactive”.
With `CC[C@H]1OC(=O)[C@H](C)[C@@H](O[C@H]2C[C@@](C)(OC)[C@@H](O)[C@H](C)O2)[C@H](C)[C@@H](O[C@@H]2O[C@H](C)C[C@H](N(C)C)[C@@H]2O)[C@](C)(OC)C[C@@H](C)C(=O)[C@H](C)[C@@H](O)[C@]1(C)O`, the Potency result was “inactive”.
In the case of `C[C@H](O)[C@@H]1C(=O)N2C(C(=O)O)=C(S[C@@H]3CN[C@H](CNS(N)(=O)=O)C3)[C@@H](C)[C@@H]12` it was “inactive”; in that of `O=C(O)[C@@H](c1ccc(OCc2ccc3ccccc3n2)cc1)C1CCCC1`, “inactive”.
The result for `CC(C)c1noc(N2CCC(COc3ccc(-c4ccc(S(C)(=O)=O)cc4)nc3)CC2)n1` reads “inactive”.
On to `CC(C(=O)O)c1cccc(C(=O)c2ccccc2)c1` (stereo not given), for which the Potency result is “inactive”.
In the case of `COc1ccc2c(OCc3nnc4ccc(-c5ccccc5)nn34)ccnc2c1` it was “inactive”.
Take `CCc1c2c(nc3ccc(O)cc13)-c1cc3c(c(=O)n1C2)COC(=O)[C@]3(O)CC`: the Potency is 0.0042 µM (active).
The result for `CNC[C@H](O)c1ccc(O)c(O)c1` reads “inactive”; that for `NC(=O)c1ncn([C@@H]2O[C@H](CO)[C@@H](O)[C@@H]2O)c1N`, “inactive”.
The result for `CN1CCN(c2c(F)cc3c(=O)c(C(=O)O)cn(CCF)c3c2F)CC1` reads “inactive”; that for `Cc1cc(SCc2sc(-c3ccc(C(F)(F)F)cc3)nc2C)ccc1OCC(=O)O`, “inactive”.
In the case of `CS(=O)(=O)c1ccc(C2=C(c3ccccc3)C(=O)OC2)cc1` it was “inactive”; in that of `C[C@@H]1COCCN1c1cc(C2(S(C)(=N)=O)CC2)nc(-c2ccnc3[nH]ccc23)n1` (stereo not given in full), 2.95 µM (active).
`CCc1cccc2c3c([nH]c12)C(CC)(CC(=O)O)OCC3` (stereo not given): the Potency entry was “inactive”.
Consider `Cc1ccc(C(=O)c2cc(O)c(O)c([N+](=O)[O-])c2)cc1`, for which the Potency result is “inactive”.
The result for `NCCc1ccc(O)c(O)c1` reads “inactive”.
In the case of `CON(C)C(=O)N1N=C(c2cc(F)ccc2F)S[C@]1(CCCN)c1ccccc1` it was “inactive”; in that of `CCOC(=O)N1CCC(=C2c3ccc(Cl)cc3CCc3cccnc32)CC1`, “inactive”.
The result for `COc1cc2nc(-c3ccc(N4CCN(C)CC4)cc3)nc(NCCN3CCOCC3)c2cc1OC` reads 2.64 µM (active).
For the molecule `NC1CCC(N[C@@H]2C[C@H]2c2ccccc2)CC1` (stereo not given in full), the Potency result was “inactive”.
Regarding `O=c1[nH]c(-c2ccc(C(F)(F)F)cc2)nc2c1CSCC2`, the Potency result was “inactive”.
For `O=S(=O)(NCCNCC=Cc1ccc(Br)cc1)c1cccc2cnccc12`, the Potency result was “inactive”.
As for `COc1cc(C=CC(=O)O)ccc1O`, the Potency entry was “inactive”.
In the case of `CO[C@H]1C=CO[C@@]2(C)Oc3c(C)c(O)c4c(O)c(c5c(c4c3C2=O)NC2(CCN(CC(C)C)CC2)N=5)=NC(=O)C(C)=CC=C[C@H](C)[C@H](O)[C@@H](C)[C@@H](O)[C@@H](C)[C@H](OC(C)=O)[C@H]1C` it was “inactive”; in that of `Cc1cn([C@H]2C=C[C@@H](CO)O2)c(=O)[nH]c1=O`, “inactive”.
In the case of `O=C(NCCCNc1nc(Nc2cccc(NC(=O)N3CCCC3)c2)ncc1I)c1cccs1` it was “inactive”.
On to `CC(=O)NCCC(=O)N[C@@H](CCC(N)=O)C(=O)N[C@@H](CO)C(=O)N[C@@H](CCC(N)=O)C(=O)N[C@@H](CCC(N)=O)C(=O)N[C@H](C(=O)N[C@@H](Cc1ccccc1)C(=O)N[C@]1(C)CCCCCCC=CCCC[C@@](C)(C(=O)N[C@@H](CCC(N)=O)C(=O)N[C@@H](CC(N)=O)C(N)=O)NC(=O)[C@H](CC(C)C)NC(=O)[C@H](CC(C)C)NC(=O)[C@@H](CCCNC(=N)N)NC(=O)[C@H](Cc2c[nH]c3ccccc23)NC(=O)[C@H](CC(C)C)NC(=O)[C@H](CC(N)=O)NC1=O)[C@H](C)O`, for which the Potency entry was “inactive”.
The result for `NC(=O)c1cccc(N)c1` reads “inactive”; that for `Cc1c(C(=O)Nc2ccc(N3C[C@@H](C)O[C@@H](C)C3)nc2)cccc1-c1ccc(OC(F)(F)F)cc1`, 4.18 µM (active).
In the case of `c1ccc2c(CCNc3ccc(Nc4ccncc4)cc3)c[nH]c2c1` it was 20.9 µM (active).
Consider `NC(=O)c1noc([C@H](CCCC2CCCCC2)CC(=O)NO)n1`, for which the Potency is 18.7 µM (active).
The result for `Cc1ccccc1C(OCCN(C)C)c1ccccc1` (stereo not given) reads “inactive”.
As for `O=C1NC(=O)C(=Cc2cccc(C(F)(F)F)c2)S1`, the Potency result is “inactive”.
Take `CCOc1cc(CC(=O)N[C@@H](CC(C)C)c2ccccc2N2CCCCC2)ccc1C(=O)O`: the Potency is 3.32 µM (active).
On to `O=C1NC(=O)C(=Cc2ccc3nccnc3c2)S1`, for which the Potency result was “inactive”.
The result for `CC(=O)OC1C(C)OC(Oc2c(-c3ccc(O)cc3)oc3cc(O)cc(O)c3c2=O)C(O)C1OC(C)=O` (stereo not given) reads “inactive”.
The result for `Cc1cccc(-c2[nH]c(C(C)(C)C)nc2-c2ccc3nccnc3c2)n1` reads “inactive”; that for `C[C@H]1C[C@H]2[C@@H]3CCC4=CC(=O)C=C[C@]4(C)[C@@H]3C(=O)C[C@]2(C)[C@@]1(O)C(=O)CO`, “inactive”.
